Our source for the Potency values is PubChem BioAssay (Tox21).

The source made the active and inactive calls. Unless noted, calls follow the shape of the dose curve; as a rule, active = well fitted curve in the direction sought with a large enough effect in the repeat runs; inconclusive = weak or mixed curves; inactive = no such curve, though single readings can be large; an effect the other way counts as inactive or inconclusive.

A short description of test [1]: qHTS assay to identify small molecule antagonists of the thyroid receptor (TR) signaling pathway - cell viability counter screen (AID 743064). Also: nearly all actives have a fitted effect of over 50% in size. Also: potency is read from the fitted curve at half-maximal effect. In a few lines: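 Same-well viability check: GH3.TRE-Luc cells stimulated with 1 nM T3 alongside test compound for 23.5 h, followed by CellTiter-Fluor fluorescence.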
Test [2] can be described thus: qHTS assay to identify small molecule antagonists of the thyroid receptor (TR) signaling pathway (AID 743065). Also: nearly all actives have a fitted effect of over 55% in size. Also: potency is read from the fitted curve at half-maximal effect. The essentials: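 GH3.TRE-Luc rat pituitary cells (two TREs driving luciferase) were dosed with compound, then stimulated with 1 nM T3 (final) for 23.5 h at 37 C. ONE-Glo luminescence was the read-out, with CellTiter-Fluor fluorescence as the cytotoxicity counter-screen.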
For orientation: In qHTS, concentration-response curves come from the screen itself.

The subject of test [3] is thyroid hormone receptor (rat, GH3 cells). In words: qHTS assay to identify small molecule agonists of the thyroid receptor (TR) signaling pathway (AID 743066; calls by dose curve).
Test [4] can be described thus: qHTS assay to identify small molecule antagonists of the estrogen receptor alpha (ER-alpha) signaling pathway - cell viability counter screen (AID 743074; calls by dose curve;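 also: HEK293 cells carrying ER-alpha-UAS-bla reporter stimulated with 17beta-estradiol; nearly all actives have a fitted effect of over 45% in size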).
A short description of test [5]: qHTS assay to identify small molecule antagonists of the estrogen receptor alpha (ER-alpha) signaling pathway using the BG1 cell line - cell viability counter screen (AID 743081).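 Also: compound given together with 17beta-estradiol as the ER stimulus; nearly all actives have a fitted effect of over 45% in size.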 Also: potency is read from the fitted curve at half-maximal effect.
Test [6] in a line: qHTS assay to identify small molecule that activate the aryl hydrocarbon receptor (AhR) signaling pathway - cell viability counter screen (AID 743086). Also: nearly all actives have a fitted effect of over 45% in size. Also: potency is read from the fitted curve at half-maximal effect. The essentials: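 HepG2-AhR-luc (HG2L7.5c1) cells, 4000/well, treated 24 h at 37 C with compound; viability measured as CellTiter-Fluor fluorescence after 30 min in the same wells as the luciferase read.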
Test [7] in a line: qHTS assay to identify small molecule antagonists of the peroxisome proliferator-activated receptor gamma (PPARg) signaling pathway - cell viability counter screen (AID 743194). Also: nearly all actives have a fitted effect of over 55% in size. Also: potency is read from the fitted curve at half-maximal effect. The following applies: Potency: co-treated with 50 nM rosiglitazone unless noted. In a few lines: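 Cytotoxicity counter screen in PPARg-bla HEK293H cells, same wells as reporter assay. Compounds plus 50 nM rosiglitazone (final) for 17 h at 37 C, then viability read by CellTiter-Glo luminescence.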

Test [8] can be described thus: qHTS assay for small molecule agonists of the antioxidant response element (ARE) signaling pathway (AID 743202; active = well fitted activation curve with a large enough effect in the signal ratio in the repeat runs, not every such curve was filed as active; inconclusive = weak or mixed curves, or effect the other way; inactive = no such curve, though single readings can be large or run the other way; the % refers to the signal ratio). In a few lines:
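HepG2 ARE-bla reporter line, 2,000 cells/well; 5 h preincubation 37 C/5% CO2; compound (DMSO) 16 h 37 C; B/G FRET substrate 2 h RT; fluorescence intensity.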

The nature of test [9]: qHTS assay for small molecule activators of the heat shock response signaling pathway - cell viability counter screen (AID 743209). Also: nearly all actives have a fitted effect of over 50% in size. Also: potency is read from the fitted curve at half-maximal effect. The essentials: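 To flag cytotoxic compounds, HSE-bla HeLa cells plated at 1500 cells/well were dosed for 5 h at 37 C, followed by the reporter FRET read and then CellTiter-Glo, with luminescence recorded 30 min after reagent addition.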
A short description of test [10]: qHTS assay for small molecule activators of the heat shock response signaling pathway (AID 743210; active = well fitted activation curve with a large enough effect in the signal ratio in the repeat runs, with a control signal flat, not every such curve was filed as active; inconclusive = weak or mixed curves; the % refers to the signal ratio). In a few lines: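 Beta-lactamase reporter read-out: FRET substrate fluorescence after 2.5 h at RT, following 5 h compound treatment at 37 C of HeLa cells carrying HSE-driven bla reporter; quantitative HTS format.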
For another test, the target named is Aromatase (Homo sapiens) (UniProt P11511). In words: qHTS assay to identify aromatase inhibitors (AID 743083). Also: nearly all actives have a fitted effect of over 55% in size. Also: potency is read from the fitted curve at half-maximal effect.
The nature of test [11]: qHTS assay to identify aromatase inhibitors - cell viability counter screen (AID 743084).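 Also: cells stimulated with testosterone during compound exposure; nearly all actives have a fitted effect of over 55% in size.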 Also: potency is read from the fitted curve at half-maximal effect.
The target in test [12] is Aryl hydrocarbon receptor (Homo sapiens) (UniProt P35869). In words: qHTS assay to identify small molecule that activate the aryl hydrocarbon receptor (AhR) signaling pathway (AID 743085). Also: nearly all actives have a fitted effect of over 15% in size. Also: potency is read from the fitted curve at half-maximal effect.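 As to activation: HG2L7.5c1 human HepG2 liver cells with stably integrated DRE-driven firefly reporter.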 In a few lines: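 Reporter assay in engineered HepG2 line HG2L7.5c1, whose plasmid carries twenty dioxin responsive elements upstream of firefly luciferase. Treatment lasted 24 h at 37C; ONE-Glo luminescence gauged induction.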

Test [13] deals with Estrogen receptor (Homo sapiens) (UniProt P03372). In words: qHTS assay to identify small molecule agonists of the estrogen receptor alpha (ER-alpha) signaling pathway (AID 743075; calls by dose curve;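 also: HEK293 GripTite cells with ER-alpha and UAS-driven beta-lactamase reporter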; also: potency is read from the fitted curve at half-maximal effect).
The target of test [14] is Peroxisome proliferator-activated receptor gamma (Homo sapiens) (UniProt P37231). In words: qHTS assay to identify small molecule agonists of the peroxisome proliferator-activated receptor gamma (PPARg) signaling pathway (AID 743094; active = well fitted activation curve with a large enough effect in the signal ratio in the repeat runs, not every such curve was filed as active; inconclusive = weak or mixed curves, or effect the other way; inactive = no such curve, though single readings can be large or run the other way; the % refers to the signal ratio). The essentials: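 Fluorescence-based beta-lactamase readout in HEK293H PPARg UAS-bla cells after 17 h compound exposure (37C) and 1 h B/G FRET substrate incubation at room temperature.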

Test [15] has the same target. In words: qHTS assay to identify small molecule antagonists of the peroxisome proliferator-activated receptor gamma (PPARg) signaling pathway (AID 743191; calls by dose curve; also: nearly all actives have a fitted effect of over 30% in size). In a few lines: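 GeneBLAzer PPARg UAS-bla HEK293H cells, 5 h post-plating, exposed to compounds 17 h at 37C. LiveBLAzer B/G FRET substrate added for 1 h at room temperature; beta-lactamase reporter read by fluorescence intensity.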

The nature of test [16]: qHTS assay for small molecule agonists of the antioxidant response element (ARE) signaling pathway - cell viability counter screen (AID 743203; calls by dose curve; also: nearly all actives have a fitted effect of over 55% in size; also: potency is read from the fitted curve at half-maximal effect). In a few lines:
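Parallel cytotoxicity read-out for the ARE-bla screen: HepG2 reporter cells, 16 hrs with compounds, then CellTiter-Glo luminescence.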

For test [17], the target named is Estrogen receptor (Homo sapiens) (UniProt P03372). In words: qHTS assay to identify small molecule agonists of the estrogen receptor alpha (ER-alpha) signaling pathway using the BG1 cell line (AID 743079). Also: nearly all actives have a fitted effect of over 20% in size. Also: potency is read from the fitted curve at half-maximal effect. The following applies: BG1Luc4E2 cells, ERE-luciferase agonist, 22 h; activation: at 70.3 µM (top of the series).
Test [18] is described as follows: qHTS assay to identify small molecule antagonists of the estrogen receptor alpha (ER-alpha) signaling pathway using the BG1 cell line (AID 743080; calls by dose curve;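 also: BG1 cells stimulated with 17beta-estradiol alongside compound; nearly all actives have a fitted effect of over 25% in size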; also: potency is read from the fitted curve at half-maximal effect). The essentials: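 Quantitative HTS on the Tox21 10K library: BG1 cells with endogenous ER-alpha and ERE-luciferase reporter, 17beta-estradiol stimulation, 21.5 h compound exposure, luminescence endpoint with parallel fluorescence cytotoxicity counter-read.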

In test [19] the target is Estrogen receptor (Homo sapiens) (UniProt P03372). In words: qHTS assay to identify small molecule antagonists of the estrogen receptor alpha (ER-alpha) signaling pathway (AID 743069; active = well fitted curve in the direction sought with a large enough effect in the signal ratio in the repeat runs, not every such curve was filed as active; inconclusive = weak or mixed curves, or effect the other way; inactive = no such curve, though single readings can be large or run the other way; the % refers to the signal ratio; also: potency is read from the fitted curve at half-maximal effect). In a few lines:
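Beta-lactamase FRET fluorescence is read after 2 hr at room temperature with LiveBLAzer B/G substrate. Before that, ER-alpha-bla HEK293 cells sit 4 hr after plating, then receive compound plus 17beta-estradiol and incubate 18 hr at 37C.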

Chain of Estrogen receptor (Homo sapiens) (P03372 whole entry, looked up): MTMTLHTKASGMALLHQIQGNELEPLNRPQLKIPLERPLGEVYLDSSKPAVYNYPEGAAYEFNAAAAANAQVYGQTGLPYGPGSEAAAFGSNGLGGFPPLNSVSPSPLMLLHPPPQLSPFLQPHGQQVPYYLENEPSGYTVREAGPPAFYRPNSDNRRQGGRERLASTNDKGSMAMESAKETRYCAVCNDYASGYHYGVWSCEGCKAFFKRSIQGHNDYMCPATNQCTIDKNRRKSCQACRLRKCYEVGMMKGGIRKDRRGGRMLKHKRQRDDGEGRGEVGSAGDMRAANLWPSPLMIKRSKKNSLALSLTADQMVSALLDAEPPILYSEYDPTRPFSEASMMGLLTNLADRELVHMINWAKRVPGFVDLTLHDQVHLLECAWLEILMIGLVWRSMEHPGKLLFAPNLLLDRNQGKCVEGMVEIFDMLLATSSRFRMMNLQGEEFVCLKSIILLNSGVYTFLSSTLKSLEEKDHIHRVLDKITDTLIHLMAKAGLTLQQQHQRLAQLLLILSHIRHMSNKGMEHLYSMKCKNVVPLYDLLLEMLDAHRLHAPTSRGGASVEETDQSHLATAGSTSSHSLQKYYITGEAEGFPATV
Chain of Peroxisome proliferator-activated receptor gamma (Homo sapiens) (P37231 whole entry, looked up): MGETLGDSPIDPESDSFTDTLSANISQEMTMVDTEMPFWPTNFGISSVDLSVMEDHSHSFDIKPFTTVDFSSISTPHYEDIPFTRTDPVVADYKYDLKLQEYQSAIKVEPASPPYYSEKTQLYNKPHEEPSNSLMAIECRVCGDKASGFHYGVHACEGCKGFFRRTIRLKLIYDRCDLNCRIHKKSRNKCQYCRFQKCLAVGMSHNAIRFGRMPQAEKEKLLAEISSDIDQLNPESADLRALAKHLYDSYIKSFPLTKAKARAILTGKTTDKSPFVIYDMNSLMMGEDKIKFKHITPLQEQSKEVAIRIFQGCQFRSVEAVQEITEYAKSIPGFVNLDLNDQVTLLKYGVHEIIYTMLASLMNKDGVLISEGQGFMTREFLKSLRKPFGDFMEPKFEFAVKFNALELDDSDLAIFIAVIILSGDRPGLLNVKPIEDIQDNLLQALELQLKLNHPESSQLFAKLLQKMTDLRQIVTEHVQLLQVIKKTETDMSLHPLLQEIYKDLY
Chain of Aromatase (Homo sapiens) (P11511 whole entry, looked up): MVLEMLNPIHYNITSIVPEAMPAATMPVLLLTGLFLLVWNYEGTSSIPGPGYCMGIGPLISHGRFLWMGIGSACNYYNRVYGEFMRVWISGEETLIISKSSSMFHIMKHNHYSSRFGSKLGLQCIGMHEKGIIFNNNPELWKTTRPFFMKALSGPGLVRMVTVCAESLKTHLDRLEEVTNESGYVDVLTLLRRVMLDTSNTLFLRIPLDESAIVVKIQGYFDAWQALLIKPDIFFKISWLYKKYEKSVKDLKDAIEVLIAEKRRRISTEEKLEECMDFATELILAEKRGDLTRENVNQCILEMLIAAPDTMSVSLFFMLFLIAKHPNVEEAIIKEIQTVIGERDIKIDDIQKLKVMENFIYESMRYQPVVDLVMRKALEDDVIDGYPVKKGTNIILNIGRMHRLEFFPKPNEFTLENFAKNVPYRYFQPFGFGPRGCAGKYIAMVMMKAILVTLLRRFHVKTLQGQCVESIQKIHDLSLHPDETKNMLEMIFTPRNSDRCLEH
Chain of Aryl hydrocarbon receptor (Homo sapiens) (P35869 whole entry, looked up): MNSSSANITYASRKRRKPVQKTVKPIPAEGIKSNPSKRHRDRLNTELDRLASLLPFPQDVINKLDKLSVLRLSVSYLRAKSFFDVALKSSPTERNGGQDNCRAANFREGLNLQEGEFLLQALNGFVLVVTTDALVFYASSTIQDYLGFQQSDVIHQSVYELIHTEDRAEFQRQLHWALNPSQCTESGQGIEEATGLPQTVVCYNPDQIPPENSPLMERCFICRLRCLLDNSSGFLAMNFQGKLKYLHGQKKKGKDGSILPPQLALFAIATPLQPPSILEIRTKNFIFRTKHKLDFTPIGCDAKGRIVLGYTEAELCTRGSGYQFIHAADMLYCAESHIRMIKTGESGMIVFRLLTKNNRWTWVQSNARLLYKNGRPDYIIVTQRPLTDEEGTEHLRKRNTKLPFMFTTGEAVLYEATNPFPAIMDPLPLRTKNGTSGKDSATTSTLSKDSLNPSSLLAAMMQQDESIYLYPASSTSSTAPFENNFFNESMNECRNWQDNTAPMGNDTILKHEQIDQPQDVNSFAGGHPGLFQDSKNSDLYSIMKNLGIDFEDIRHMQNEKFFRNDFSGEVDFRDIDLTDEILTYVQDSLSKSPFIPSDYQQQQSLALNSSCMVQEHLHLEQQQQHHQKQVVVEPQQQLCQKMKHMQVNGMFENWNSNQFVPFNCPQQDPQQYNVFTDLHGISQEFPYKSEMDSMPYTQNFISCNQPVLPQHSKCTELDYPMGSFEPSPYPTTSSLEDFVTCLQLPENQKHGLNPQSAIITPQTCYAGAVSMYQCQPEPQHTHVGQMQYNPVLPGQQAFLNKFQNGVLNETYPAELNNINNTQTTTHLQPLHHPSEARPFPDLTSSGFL

With `Nc1cc(Cl)ccc1Cl`, the Potency entry in [1], in test [2], in [3], in [4], in test [5] and in [6] was “inactive” each time. Moreover, the Potency entry in [7], in test [8], in test [9] and in test [10] was “inactive” throughout.
On to `CCOP(=O)(OCC)Oc1cc(C)nc(C(C)C)n1`, for which the Potency entry (in test [1]; in test [2]; in [3]; in test [4]; in test [5]; in the test with Aromatase (Homo sapiens)) was “inactive” throughout. For the same molecule, the Potency entry in test [11], in test [12], in test [6], in test [7] and in test [9] was “inactive” each time.
For the molecule `Oc1cc(Cl)c(Cl)c(Cl)c1Cl`, the Potency in [1] was 29.9 µM (active); in [2], 15 µM (active); in test [12], 11.9 µM (active); in test [9], 13.5 µM (active). The Potency result in [3], in test [13], in test [5] and in [6] was “inactive” in each case.
As to `O=C(NC(=O)c1ccccc1Cl)Nc1ccc(OC(F)(F)F)cc1`, the Potency entry (in test [1]; in test [2]; in test [3]; in test [4]; in test [5]; with Aromatase (Homo sapiens)) was “inactive” throughout. In addition, the Potency entry in [11], in [6], in [14], in [15], in test [7] and in test [16] was “inactive” in each case. The Potency entry in test [10] is “inactive”.
On to `O=[N+]([O-])C(Br)Br`, for which the Potency result in test [1], in test [2], in test [3], in test [4], in [5] and in [12] was “inactive” throughout. Also, the Potency result in [6], in test [14], in test [9] and in test [10] was “inactive” each time. The Potency in test [16] is 61.3 µM (active).
`Nc1ccc(N=Nc2ccccc2)cc1`: the Potency in [1] is 56.1 µM (active); in test [17] it was 14.1 µM (active); in test [5], 43.3 µM (active); in test [11], 24.3 µM (active); in test [12], 26.5 µM (active). Also, the Potency result (in test [2]; in test [3]; in [13]; with Aromatase (Homo sapiens); in [16]; in test [9]) was “inactive” each time.
Turning to `CCCCCON=O`, the Potency result (in test [1]; in test [2]; in test [3]; in [5]; in the test with Aromatase (Homo sapiens); in [11]) was “inactive” in each case. The Potency result in test [12], in [6], in [15], in test [7], in test [8] and in [16] was “inactive” throughout. Moreover, the Potency entry in [9] was “inactive”.
With `CCOC(=O)CCN(SN(C)C(=O)Oc1cccc2c1OC(C)(C)C2)C(C)C`, the Potency entry in test [1], in test [2], in test [4], in test [13], in test [17] and in [18] was “inactive” in each case. In addition, the Potency result (in [5]; in the test with Aromatase (Homo sapiens); in test [11]; in test [12]; in [6]; in test [7]) was “inactive” each time. In addition, the Potency entry in [8], in [16] and in test [9] was “inactive” each time.
Turning to `N#CC(C#N)=NNc1cccc(Cl)c1`, the Potency in [1] was 3.44 µM (active); in test [2], 0.969 µM (active); in test [19] it was 0.692 µM [inconclusive] (active); in test [18], 2.17 µM (active); in test [5], 5.45 µM (active); in the test with Aromatase (Homo sapiens), 2.73 µM (active). The Potency in test [11] is 9.69 µM (active); in test [6], 15.4 µM (active); in test [7], 0.49 µM (active); in [16], 27.3 µM (active). In addition, the Potency result in [12] was “inactive”.
As to `[C-]1=CC=CC1.[Cl][Zr+2][Cl].c1cc[cH-]c1`, the Potency entry in [1], in test [2], in [3], in test [4], in test [5] and in test [11] was “inactive” each time. Also, the Potency result in [6], in [8], in test [16] and in [9] was “inactive” in each case.
Consider `Oc1ccc2[nH]cc(CCCCN3CC=C(c4ccccc4)CC3)c2c1`, for which the Potency is 8.41 µM (active) in test [1] and 11.9 µM (active) in test [2]. The Potency entry (in test [3]; in test [4]; with Aromatase (Homo sapiens); in [11]; in [12]) was “inactive” throughout.
`CCOP(=O)(OCC)Oc1nc(Cl)c(Cl)cc1Cl`: the Potency was 60.8 µM (active) in test [1]; 24.2 µM (active) in test [2]; 12.2 µM [inconclusive] (active) in test [13]; 48.3 µM (active) in [18]; 27.1 µM (active) with Aromatase (Homo sapiens). Besides, the Potency result in test [3], in [5] and in test [9] was “inactive” in each case.
With `NC(=O)C(Cl)Cl`, the Potency result (in [1]; in test [2]; in test [3]; in test [4]; in [5]; with Aromatase (Homo sapiens)) was “inactive” throughout. In addition, the Potency entry in [11], in test [12], in [6], in [7], in [8] and in test [16] was “inactive” throughout. In addition, the Potency result in [9] and in [10] was “inactive” in each case.
For the molecule `O=c1c2ccccc2c(=O)c2c1cc(Cl)c1[nH]c3c([nH]c12)c(Cl)cc1c(=O)c2ccccc2c(=O)c13`, the Potency result in test [1], in [3], in [19], in [4], in test [13] and in test [17] was “inactive” throughout. Moreover, the Potency entry (in test [18]; in [5]; with Aromatase (Homo sapiens); in test [11]; in test [6]; in [7]) was “inactive” throughout. The Potency entry in test [8], in [16], in test [9] and in test [10] was “inactive” each time.
`Clc1ccc(C(Cl)(Cl)Cl)cc1Cl`: the Potency entry in [1], in test [19], in [4], in test [13], in test [17] and in test [18] was “inactive” throughout. The Potency result (in test [5]; with Aromatase (Homo sapiens); in test [11]; in test [6]; in test [14]; in [7]) was “inactive” throughout. Also, the Potency result in test [16], in [9] and in test [10] was “inactive” throughout. Further, the Potency in [12] was 26.7 µM (active).
Consider `CC1=C2C[C@H]3[C@@H](CC=C4C[C@@H](O)CC[C@@]43C)[C@@H]2CC[C@]12O[C@@H]1C[C@H](C)CN[C@H]1[C@H]2C`, for which the Potency entry in test [1], in [3], in test [19], in test [4], in test [13] and in test [17] was “inactive” each time. Also, the Potency entry (in test [18]; with Aromatase (Homo sapiens); in [12]; in test [14]; in test [7]; in [16]) was “inactive” throughout. Besides, the Potency entry in [9] was “inactive”.
